Results taken from PubChem BioAssay (NCATS).
Records with an inconclusive call do not appear. Activity calls are given as the source filed them. Calls follow the shape of the dose curve; as a rule, active = well fitted inhibition curve with a large enough effect; inconclusive = small, poorly fitted or top-dose-only effect; inactive = no such curve, though single readings can be large or run the other way.

Experiment: Primary qHTS for small molecule stabilizers of the endoplasmic reticulum resident proteome: Secreted ER Calcium Modulated Protein (SERCaMP) assay (AID 1508630)
Conditions: SH-SY5Y GLuc-SERCaMP (Gaussia luciferase released on ER calcium loss) secretion, thapsigargin, luminescence; series mostly up to 38.4 µM; activity change, negative = inhibition: at the top concentration
Description: Assay Provider: Brandon K. Harvey Ph.D.
National Institute on Drug Abuse, National Institutes of Health, Baltimore, MD
Endoplasmic reticulum (ER) dysregulation is associated with human pathologies including neurodegenerative, cardiovascular, muscular, and diabetic conditions. Maintenance of ER calcium is critical for functions of the ER and its depletion can lead to loss of ER resident proteins, in a process termed exodosis. Therapeutic compounds capable of attenuating the redistribution of ER proteins under pathological conditions may slow or stop disease progression. To identify such compounds, we performed a quantitative high-throughput screen (qHTS) using the SERCaMP assay, which monitors secretion of ER resident proteins triggered by calcium depletion.
SERCaMP was initially developed as a reporter of ER calcium homeostasis using a Gaussia luciferase with a modified signal peptide and carboxy-terminus (GLuc-SERCaMP), modifications that confer secretion of the reporter in response to ER calcium depletion (Henderson et al., 2014). The assay was used to screen 9,501 compounds, including a collection of drugs approved by the FDA (US), EMA (EU), NHI (Japan), and HC (Canada) regulatory agencies (Huang et al., 2011). Since the SERCaMP reporter reflects the exodosis phenomenon (Trychta et al., 2018a), compounds identified in the screen have the potential to prevent exodosis by different mechanisms such as stabilizing ER calcium or augmenting ERS retrieval.
1. Henderson, M.J., Wires, E.S., Trychta, K.A., Richie, C.T., and Harvey, B.K. (2014). SERCaMP: a carboxy-terminal protein modification that enables monitoring of ER calcium homeostasis. Mol Biol Cell 25, 2828-2839.
2. Huang, R., Southall, N., Wang, Y., Yasgar, A., Shinn, P., Jadhav, A., Nguyen, D.T., and Austin, C.P. (2011). The NCGC pharmaceutical collection: a comprehensive resource of clinically approved drugs enabling repurposing and chemical genomics. Sci Transl Med 3, 80ps16.
3. Trychta, K.A., Back, S., Henderson, M.J., and Harvey, B.K. (2018a). KDEL Receptors Are Differentially Regulated to Maintain the ER Proteome under Calcium Deficiency. Cell Rep 25, 1829-1840 e1826.
SEQUENCE No. (1, 2, 3, etc.); […] (e.g., Cells, Incubation, Reagent, etc.); VALUE and DESCRIPTION.
1; Reagent; 5 uL; 1000 SH-SY5Y cells per wells
3; Compound; 23 nL; Control inhibitor / compound library
5; Reagent; 100 nM; Thapsigargin
7; Reagent; 1 uL; 0.5x coelenterazine
8; Detection; Luminescence; ViewLux imaging system
NOTES (numbers refer to sequence above)
1; SH-SY5Y human neuroblastoma cells stably expressing GLuc-SERCaMP (SH-SY5Y-GLuc-ASARTDL) cells were seeded in 1,536 well white tissue culture treated plates (Corning, Cat# 7464) in DMEM-high glucose-sodium pyruvate (ThermoFisher Scientific, Cat #10569) supplemented with 10% bovine growth serum (Hyclone), 10 U/ml penicillin (Gibco), 10 ug/ml streptomycin (Gibco), and 20 mM HEPES.
2; Assay plates were incubated for 5 hour at 37C in a humidified incubator containing 5% CO2.
3; qHTS libraries (23 nl, final concentrations of 1.53 uM, 7.67 uM, 38.3 uM) or controls (neutral control: DMSO, positive control: dantrolene) were added using a Kalypsis pin-tool Robotic System equipped with 1536 pinheads.
4; Cells were then incubated for 16 hours at 37C, 5% CO2.
5; Thapsigargin was added at 100 nM to deplete ER calcium stores.
6; Cells were incubated for 4 hour (37 °C, 5% CO2)
7; Gaussia luciferase in the medium was measured by adding 1 ul of 0.5x coelenterazine (final concentration 0.07x) prepared in Gaussia Luciferase Glow Assay Buffer (Pierce), without addition of the Cell Lysis Buffer Reagent.
8; Luminescence was measured using a ViewLux […] CCD imaging system (Perkin Elmer) equipped with clear filters. […] The same controls were also used for the calculation of the Z' factor, a measure of assay quality control, as previously described (Zhang et al., 1999). […]
% is scaled to controls: 0 for no effect and ±100 for the full control effect.

| Compound | activity change, negative = inhibition | Potency |
| --- | --- | --- |
| O=[N+]([O-])c1ccc(O[C@@H]2O[C@H](CO)[C@@H](O)[C@H](O)[C@H]2F)c([N+](=O)[O-])c1 | -8.3% (inactive) | – |
| CCCCC[C@@H](/C=C/C=C\C/C=C\C/C=C\CCCC(=O)O)OO | -17.3% [at 0.478 µM] (inactive) | – |
| CCc1cccc(CC)c1NC1=NCCN1 | -6.23% (inactive) | – |
| N#CC(C#N)=Cc1ccc([N+](=O)[O-])c(O)c1 | -14.5% (inactive) | – |
| CCCCC/C=C\C=C\[C@H](CCCCCCCC(=O)O)OO | -24.7% [at 0.478 µM] (inactive) | – |
| CC1=C[C@@H]2c3cccc4[nH]cc(c34)C[C@H]2N(C)C1 | 6.01% (inactive) | – |
| Cc1ncc(C[n+]2csc(CCO)c2C)c(=O)[nH]1 | -19.3% (inactive) | – |
| CN[C@@H]1C[C@H](c2ccc(Cl)c(Cl)c2)c2ccccc21 | 180% (inactive) | – |
| CNCC/C=C\c1cccnc1 | -29% (inactive) | – |
| CC1CCC2C(C)C(=O)OC3O[C@]4(C)CCC1[C@@]32OO4 (stereo not given in full) | -26.9% (inactive) | – |
| C=C(C)CN1CC[C@@]23c4c5ccc(O)c4O[C@H]2c2[nH]c4ccccc4c2C[C@]3(O)[C@@H]1C5 | -6% (inactive) | – |
| NCC(CS(=O)(=O)O)c1ccc(Cl)cc1 (stereo not given) | -29.7% (inactive) | – |
| NC[C@@H](CC(=O)O)c1ccc(Cl)cc1 | -14.7% (inactive) | – |
| CCN1C[C@]2(C)CC[C@H](O)[C@@]34C5C[C@@H]6[C@@H](OC)C[C@@](O)(C5[C@H]6O)[C@@H](CC23)[C@@H]14 (stereo not given in full) | -7.34% (inactive) | – |
| C1CC[C@H]([C@@]23C[C@H](C[C@H]4CCCN[C@H]42)[C@@H]2CCCCN2C3)NC1 | 27.8% (inactive) | – |
| CC(C)(O)[C@@H]1[C@H]2OC(=O)[C@@H]1[C@]1(O)C[C@H]3O[C@]34C(=O)O[C@H]2[C@@]14C (tested in a mixture with another compound) | -21.4% (inactive) | – |
| COC1=C[C@]23CCCN2CCc2cc4c(cc2[C@@H]3[C@@H]1O)OCO4 | -8.19% (inactive) | – |
| O=C(O)/C=C/CO | -4.48% (inactive) | – |
| NC1(c2ccccc2Cl)CCCCC1=O (stereo not given) | -27.1% (inactive) | – |
| CC[N+](CC)(CCCNC1=CC(=O)C(NCCC[N+](CC)(CC)Cc2ccccc2)=CC1=O)Cc1ccccc1 | – | inactive |

| Compound | activity change, negative = inhibition | Potency |
| --- | --- | --- |
| CC(C)C[C@H](NC(=O)[C@H](Cc1ccccc1)NC(=O)CNC(=O)[C@@H](NC(=O)[C@@H](N)Cc1ccc(O)cc1)[C@H](C)O)C(=O)N[C@H](C(=O)O)[C@H](C)O | -27.9% [at 3.88 µM] (inactive) | – |
| CC(C)(C)c1o[nH]c(=O)c1C[C@H](N)C(=O)O | -25.3% (inactive) | – |
| Cc1nc(N)sc1CCN | -20.4% (inactive) | – |
| CCCCC/C=C\C/C=C\C/C=C\CCCCCCC(=O)NCCO | -18.9% [at 3.88 µM] (inactive) | – |
| CC(C)=CCCC1(C)C=Cc2c(O)c3c(c(CC=C(C)C)c2O1)OC12C(=CC4CC1C(C)(C)OC2(C/C=C(/C)C(=O)O)C4O)C3=O (stereo not given) | 330% (inactive) | – |
| C[C@H]1CC[C@@H]2N(C1)C[C@H]1[C@@H]3C[C@H]4[C@@H](CC(=O)[C@H]5C[C@@H](O)CC[C@@]54C)[C@@H]3CC[C@H]1[C@]2(C)O | 5.15% (inactive) | – |
| COc1ccc2c(c1O)-c1cc(O)cc3c1[C@@H](C2)N(C)CC3 | -10.5% (inactive) | – |
| O=C1CCC[C@H]2[C@H]3CCCN4CCCC(=CN12)[C@@H]34 | -21.5% (inactive) | – |
| C[C@@H]1O[C@H](C[N+](C)(C)C)C[C@@H]1O | 56.5% (inactive) | – |
| H-YPFVEPI-OH | -11.8% [at 3.88 µM] (inactive) | – |
| CCCCCCCCCCCCCCCCOC[C@@H](O)COP(=O)([O-])OCC[N+](C)(C)C | 13.1% [at 3.88 µM] (inactive) | – |
| CC1(C)OC1COc1c2occc2cc2ccc(=O)oc12 (stereo not given) | 4.74% (inactive) | – |
| CCOc1cncc(/C=C/CCNC)c1 | -21.5% (inactive) | – |
| CN(CCCC(=O)c1cccnc1)N=O | -9.27% (inactive) | – |
| COc1cccc2c1C13CC[N+]4(CC5CC5)CO[C@]1(CCC(=O)C3)C4C2 | 8.61% (inactive) | – |
| CCCC[C@H]1C(=O)O[C@H](C)[C@H](NC(=O)c2cccc(NC=O)c2OC)C(=O)O[C@@H](C)[C@@H]1OC(=O)CC(C)C | 22.7% (inactive) | – |
| C=C1[C@@H](C)[C@H]2[C@H](Cc3ccccc3)NC(=O)[C@]23[C@H](OC(C)=O)/C=C/[C@](C)(O)C(=O)[C@@H](C)C/C=C/[C@H]3[C@@H]1O | 64.4% (inactive) | – |
| C=CCN1CCC2(C)c3cc(O)ccc3C[C@H]1[C@H]2C | -15.8% (inactive) | – |
| CC(N)(COP(=O)(O)Oc1ccccc1)C(=O)O (stereo not given) | -20% (inactive) | – |
| CCCC(=O)OCC[N+](C)(C)C | -23.3% (inactive) | – |
